CYP2C9 act = activators of human CYP2C9 | P11712 | recombinant CYP2C9, luciferin-H conversion, luminescence; hits give high values; factor 1 = untreated enzyme, 0 = blocked | activation factor at 5 µM | hit rate 1.4% among 96,000 | AID 1024;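 active = activation factor of 2 or more for CYP2C9 at a 5 µM dose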
Target sequence (P11712 whole entry, looked up): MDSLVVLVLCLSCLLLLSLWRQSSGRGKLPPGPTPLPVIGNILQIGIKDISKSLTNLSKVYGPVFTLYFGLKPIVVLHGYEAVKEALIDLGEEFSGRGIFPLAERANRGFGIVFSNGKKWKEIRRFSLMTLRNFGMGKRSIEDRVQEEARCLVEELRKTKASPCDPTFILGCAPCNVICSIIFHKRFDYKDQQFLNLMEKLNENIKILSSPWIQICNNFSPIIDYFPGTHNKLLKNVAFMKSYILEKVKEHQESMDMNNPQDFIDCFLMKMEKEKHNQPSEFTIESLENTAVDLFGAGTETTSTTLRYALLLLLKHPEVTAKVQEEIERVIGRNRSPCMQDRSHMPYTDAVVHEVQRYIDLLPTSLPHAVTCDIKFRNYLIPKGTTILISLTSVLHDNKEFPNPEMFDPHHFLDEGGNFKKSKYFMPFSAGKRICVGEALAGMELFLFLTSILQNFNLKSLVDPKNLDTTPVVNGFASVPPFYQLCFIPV
Mac1 fbg enh = increases human CD11b/CD18 adhesion to fibrinogen. activation, % at 10 µM. hit rate 0.07% among 93,000. AID 1499. K562 CD11b/CD18 adhesion to fibrinogen, ATPlite luminescence;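 active = 10 µM primary screen giving 50% or more activity, confirmed by 40% or more on retest at that dose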
CD11b adhes inh = blocks human CD11b/CD18 adhesion to fibrinogen | P05107+P11215 | K562 CD11b/CD18 adhesion to fibrinogen, ATPlite luminescence; Mn2+ added to activate the integrin | inhibition, % at 10 µM | hit rate 0.54% among 93,000 | AID 1497;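 active = primary inhibition of 50% or more at 10 µM, then 40% or more on retest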
CYP2C19 act = activators of human cytochrome P450 2C19. P33261. recombinant CYP2C19, luciferin-H EGE luminescence; hits give high values; 0 = fully inhibited enzyme, 1 = untreated enzyme. activation factor at 5 µM. 96,000 tested, under 10 active;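 active = activation factor of at least 2 at 5 µM in the primary screen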
CYP2C19 inhib = inhibitors of human CYP2C19; P33261; CYP2C19 Supersomes, luciferin-H EGE luminescence, 30 min; inhibition, % at 5 µM; hit rate 21% among 96,000; AID 778;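 active = CYP2C19 inhibition above a set limit at 5 µM in the primary screen, cut at about 50% in these data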
CYP2C9 inhib = blocks human cytochrome P450 2C9; inhibition, % at 5 µM; hit rate 20% among 96,000; P11712; CYP2C9 Supersomes, luciferin-H conversion, luminescence;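 active = blocking of liver enzyme CYP2C9 beyond about 50% at 5 µM, limit read from the data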
Large screens that a line does not name were inactive. In the library only some 28% were active in any assay of this set; here they are far more common.

O=C(Nc1ccc2nccnc2c1)c1cnccn1	CYP2C19 inhib 51
CCOC(=O)Cc1cnc(NC(=O)Cn2nnc(-c3ccc(OCC)cc3)n2)s1	CYP2C19 inhib 66, CYP2C9 inhib 85
COc1cccc(/C(C)=N/NC(=O)c2ccc(N(C)C)cc2)c1	none
O=C(CCCc1c[nH]c2ccccc12)N1CCN(S(=O)(=O)c2cccs2)CC1	none
O=C1c2ccccc2C(=O)N1CCCC(=O)N1CCCc2ccccc21	CYP2C19 inhib 83
O=C1CC(N2CCN(c3ccc(F)cc3)CC2)C(=O)N1Cc1ccc(N2CCCC2=O)cc1 (configuration not stated)	none
CCOC(=O)CNC(=O)CSc1nc2ncc(Br)cc2[nH]1	CYP2C9 inhib 64
CC(=O)C1=C(O)C(=O)N(CCCn2ccnc2)C1c1ccc(C)cc1 (configuration not stated)	CYP2C19 inhib 59.7 (no result: Mac1 fbg enh, CD11b adhes inh)
CC(C)(C)NC(=O)C1CCCN(S(=O)(=O)c2cccc3cccnc23)C1 (configuration not stated)	CYP2C9 act 2.7
O=C(CSCc1ccccc1Br)N/N=C/c1ccc2c(c1)OCO2	none (no result: CYP2C9 act, CYP2C19 act, CYP2C19 inhib, CYP2C9 inhib)
CC(=O)Oc1ccc(Oc2ccc(-c3noc(C)n3)cc2)cc1	none
CCOc1ccccc1CN(Cc1ccco1)S(=O)(=O)c1ccc(-n2cnnn2)c(OC)c1	CYP2C19 inhib 94, CYP2C9 inhib 68
Cc1nc2sc(C(c3ccc(F)cc3)N3CCN(C(=O)c4ccco4)CC3)c(O)n2n1 (configuration not stated)	none (no result: CYP2C9 act, CYP2C19 act, CYP2C19 inhib, CYP2C9 inhib)
O=C(CCSc1ccccc1)NCC1CCCO1 (configuration not stated)	CYP2C19 inhib 72
O=c1c2c3c(sc2nc2sc(CN4CCOCC4)cn12)CCCC3	none
O=C(C(Cc1ccccc1)n1cccc1)N1CCCCC1 (configuration not stated)	none
O=S(=O)(NC1CCCCC1NCc1ccco1)c1ccccc1 (configuration not stated)	none
Cc1ccc(C)c(NS(=O)(=O)c2ccc(OCC(=O)NCc3ccco3)cc2)c1	none
CC(=O)N1c2c(cc(Br)cc2S(=O)(=O)NCC2COc3ccccc3O2)CC1C (configuration not stated)	CYP2C19 inhib 65.0 (no result: Mac1 fbg enh, CD11b adhes inh)
CC(C)c1c(C#N)c(N)nc(SCC(=O)c2cc3ccccc3oc2=O)c1C#N	CYP2C9 inhib 92 (no result: Mac1 fbg enh, CD11b adhes inh)
O=C(c1ccccc1)c1nn(-c2ccccc2)c(=O)cc1C(F)(F)F	none (no result: Mac1 fbg enh, CD11b adhes inh)
COC(=O)c1cn(CCOc2ccc(C)cc2)c2ccccc12	CYP2C19 inhib 68.7, CYP2C9 inhib 70.4
CCCn1c(C(O)c2ccc3c(c2)OCO3)nc2ccccc21 (configuration not stated)	CYP2C19 inhib 98.3, CYP2C9 inhib 60.3
CCOc1ccccc1NC(=O)COC(=O)C(CC(C)C)N1C(=O)C2CC=CCC2C1=O (configuration not stated)	none (no result: CYP2C9 act, CYP2C19 act, CYP2C19 inhib, CYP2C9 inhib)
O=C(Nc1nsc(-c2ccccc2)n1)c1cccs1	CYP2C9 inhib 75
Cc1ccc(Nc2c3c(nc4ncnn24)CC(C)CC3)cc1 (configuration not stated)	none
O=C(O)c1ccc(-n2nnnc2SCc2ccccc2)cc1	none
O=S(=O)(c1ccc(NC2CCCCC2)cc1)N1CCOCC1	none
N#C/C(=C(/O)COC(=O)CCCNC(=O)c1ccc(Cl)cc1)c1nc2ccccc2[nH]1	CYP2C19 inhib 52.1, CYP2C9 inhib 76.4
CC(C)c1ccc(NC(=O)COC(=O)CSc2nnc(N)s2)cc1	none (no result: CYP2C9 act, CYP2C19 act, CYP2C19 inhib, CYP2C9 inhib)
CCCCn1c(SCC(=O)Nc2cccc(C)n2)nnc1-c1ccco1	CYP2C19 inhib 87, CYP2C9 inhib 96
CCOC(=O)NCc1ccc(S(=O)(=O)Nc2ccccc2C)cc1	CYP2C19 inhib 69
Cc1cc(NC(=O)NC(=O)c2ccc(F)cc2F)n[nH]1	none (no result: Mac1 fbg enh, CD11b adhes inh)
COc1ccc(OC)c(S(=O)(=O)n2ccnc2C)c1	CYP2C19 inhib 93.2
O=C(NCC(F)(F)F)Nc1ncccn1	none
CSc1nc(=O)n(-c2ccccc2)c(C)c1C(C)=O	none
COC(=O)c1ccccc1NC(=O)c1cc2ncc(Br)cn2n1	none
O=C1CC(N(Cc2ccco2)C(=O)Nc2ccc(F)cc2)C(=O)N1c1ccc(F)cc1 (configuration not stated)	CYP2C19 inhib 79.7, CYP2C9 inhib 52.1
COc1cc(/C=N/NC(=O)CCN2CCN(C(c3ccccc3)c3ccccc3)CC2)ccc1O	none (no result: CYP2C9 act, CYP2C19 act, CYP2C19 inhib, CYP2C9 inhib)
Cc1cc(C)n(CC(O)CN(c2ccccc2)S(=O)(=O)c2ccccc2)n1 (configuration not stated)	none (no result: Mac1 fbg enh, CD11b adhes inh)
Cc1onc(-c2ccccc2Cl)c1C(=O)NCc1cccnc1	none (no result: Mac1 fbg enh, CD11b adhes inh)
O=C(Nc1ccc(NC(=O)c2ccco2)cc1)c1cnccn1	none
